Test results as given in PubChem BioAssay (EPA / NIEHS).
Where “and” joins values, the source holds several entries; their conditions need not be identical. Equal values may be shown once. Results filed as inconclusive are left out. Calls of active or inactive are those of the source. The calls were made as follows, unless noted: active = hit-call score of the fitted dose curve at least 0.9, where 1 is the maximum; inconclusive = response in the unintended direction; inactive = score below 0.9.

Read-out: not listed separately
Experiment: BSK_SAg_SRB: Viability Assessment in the BioMAP Diversity Plus: SAg Assay (AID 2283096; active = hit-call score of the fitted dose curve at least 0.9, where 1 is the maximum; inactive = score below 0.9;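 also: cells read one day after compound addition; hits may be either gain or loss of signal compared with DMSO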)
Conditions: primary human HUVEC with PBMC
Method in brief: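 This overt-cytotoxicity endpoint quantifies protein in human endothelial/PBMC co-cultures at 24 h using SRB absorbance (560 nm) after trichloroacetic acid fixation. Values reflect signal change from the DMSO negative control, fitted bidirectionally.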

SMILES	AC50	outcome
O=C1C(Cl)=C(Cl)C(=O)C(Cl)=C1Cl	30.9 µM (active)	
N#CCCCCC#N		inactive
COCC(=O)N(c1c(C)cccc1C)N1CCOC1=O		inactive
CC(C)CCCCCCCOP(=O)(Oc1ccccc1)Oc1ccccc1	25.9 µM (active)	
C=CCN(CC=C)C(=O)C(Cl)Cl		inactive
c1ccc(Nc2ccc3ccccc3c2)cc1		inactive
Cc1ccc(OP(=O)(Oc2ccc(C)cc2)Oc2ccc(C)cc2)cc1 (tested in a mixture with another compound)	20 µM (active)	
O=S(=O)(c1ccccc1)c1ccccc1		inactive
CC(=O)/C=C/c1ccccc1		inactive

Target: Cytochrome P450 2C19 (Homo sapiens) (UniProt P33261)
Experiment: NVS_ADME_hCYP2C19: NovaScreen (NVS) CYP450-related Enzyme Activity (ADME) Assay for human CYP2C19 (AID 2283113);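 also: potency for inhibition seen as loss of fluorescent signal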
Conditions: not given
Procedure: NVS_ADME_hCYP2C19 is a biochemical, single-readout assay that uses extracted gene-proteins from insect cells in a cell-free assay. Measurements were taken 1 hour after chemical dosing in a 96-well plate.NVS_ADME_hCYP2C19 is one of one assay component(s) measured or calculated from the NVS_ADME_hCYP2C19 assay. It is designed to make measurements of enzyme activity, a form of enzyme reporter, as detected with fluorescence intensity signals by Fluorescence technology.Data from the assay component NVS_ADME_hCYP2C19 was analyzed into 1 assay endpoint. This assay endpoint, NVS_ADME_hCYP2C19, was analyzed in the positive analysis fitting direction relative to Acetonitrile as the negative control and baseline of activity. Using a type of enzyme reporter, loss-of-signal activity can be used to understand changes in the enzymatic activity as they relate to the gene CYP2C19. Furthermore, this assay endpoint can be referred to as a primary readout, because this assay has produced multiple assay endpoints where this one serves a enzymatic activity function. To generalize the intended target to other relatable targets, this assay endpoint is annotated to the cyp intended target family, where the subfamily is xenobiotic metabolism.
Binding assays used specific radioligands (tritiated, iodinated) with non-radioactive competitive displacement ligands in agonist or antagonist protocols (as indicated) and various reference compounds and inhibitors to titrate specific binding to receptors and transporters. Most enzyme assays (CYPs, kinases, phosphatases, proteases, HDACs) used recombinant protein and specific substrates (fluorescence mostly, some colorimetric and radioactive) and inhibitors, followed by a biochemical separation of substrate and product. All assays for the biochemical HTS were initially run in duplicate at a single concentration (10 uM for CYP450 assays and 25 uM for all others). […] Each assay was run with positive and negative controls, and concurrent controls on every plate. The follow-up (secondary) screen tested active chemical-pairs in concentration series, as well as a few additional assays not tested in the primary screen, some selected negative inactives, and several cases re-run in the concentration series for confirmatory purposes.

SMILES	AC50
CC(C)(c1cc(Cl)c(O)c(Cl)c1)c1cc(Cl)c(O)c(Cl)c1	0.992 µM (active)
CC(Cc1ccc(C(C)(C)C)cc1)CN1C[C@@H](C)O[C@@H](C)C1 (stereo partly drawn)	6.83 µM (active)
O=CNC(N1CCN(C(NC=O)C(Cl)(Cl)Cl)CC1)C(Cl)(Cl)Cl (stereo not drawn)	5.96 µM (active)

Target: human Matrix Metalloproteinase-9 (MMP9), MMP9 (gene 4318) (UniProt P14780)
Experiment: NVS_ENZ_hMMP9: NovaScreen (NVS) Enzymatic Assay for human Matrix Metalloproteinase-9 (MMP9) (AID 2283190);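 also: cell-free recombinant MMP9 protease activity read by fluorescent substrate signal; active means inhibition seen as loss of fluorescence signal versus DMSO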
Conditions: not given
Method in brief: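 Cell-free fluorescence-intensity enzyme activity assay using extracted protein, read 1 h after dosing. Loss of signal versus DMSO baseline indicates inhibition; primary screen in duplicate at 25 uM, actives followed up in concentration series.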

human Matrix Metalloproteinase-9 (MMP9), MMP9 (gene 4318), sequence (P14780 whole entry, looked up): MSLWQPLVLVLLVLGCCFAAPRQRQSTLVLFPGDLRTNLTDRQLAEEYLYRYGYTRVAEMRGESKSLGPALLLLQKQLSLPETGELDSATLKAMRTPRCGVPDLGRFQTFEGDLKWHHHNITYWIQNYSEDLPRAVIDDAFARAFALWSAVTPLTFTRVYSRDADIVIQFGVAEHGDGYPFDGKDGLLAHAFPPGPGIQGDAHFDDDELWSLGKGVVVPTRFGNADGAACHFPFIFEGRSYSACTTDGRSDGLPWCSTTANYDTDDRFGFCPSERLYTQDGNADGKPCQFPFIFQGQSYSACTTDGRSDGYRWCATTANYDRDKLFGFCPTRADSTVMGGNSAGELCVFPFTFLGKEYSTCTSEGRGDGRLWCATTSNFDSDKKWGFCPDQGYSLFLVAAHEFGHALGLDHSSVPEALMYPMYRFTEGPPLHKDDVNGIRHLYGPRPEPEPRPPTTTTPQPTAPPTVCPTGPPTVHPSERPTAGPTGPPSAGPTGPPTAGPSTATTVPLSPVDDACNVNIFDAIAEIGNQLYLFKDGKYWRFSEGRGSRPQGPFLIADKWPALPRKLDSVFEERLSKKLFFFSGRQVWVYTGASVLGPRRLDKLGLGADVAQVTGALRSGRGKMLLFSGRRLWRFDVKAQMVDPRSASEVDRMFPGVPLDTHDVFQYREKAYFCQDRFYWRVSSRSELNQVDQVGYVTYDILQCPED

SMILES	AC50
CCC[N+](=O)[O-]	6.06 µM (active)
CC=Cc1ccc2c(c1)OCO2	5.42 µM (active)
N#Cc1cccc(C#N)c1	7.24 µM (active)

Target: human Phosphodiesterase 10 (PDE10), PDE10A (gene 10846) (UniProt Q9Y233)
Experiment: NVS_ENZ_hPDE10: NovaScreen (NVS) Enzymatic Assay for human Phosphodiesterase 10 (PDE10) (AID 2283195)
Conditions: not given
Method in brief: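 Readout is fluorescence intensity following electrophoretic mobility-shift separation, 1 h after dosing of isolated PDE10A protein. Hits meeting a preset threshold at 25 uM went to concentration series (max 50 uM), analysed relative to DMSO.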

human Phosphodiesterase 10 (PDE10), PDE10A (gene 10846), sequence (Q9Y233 whole entry, looked up): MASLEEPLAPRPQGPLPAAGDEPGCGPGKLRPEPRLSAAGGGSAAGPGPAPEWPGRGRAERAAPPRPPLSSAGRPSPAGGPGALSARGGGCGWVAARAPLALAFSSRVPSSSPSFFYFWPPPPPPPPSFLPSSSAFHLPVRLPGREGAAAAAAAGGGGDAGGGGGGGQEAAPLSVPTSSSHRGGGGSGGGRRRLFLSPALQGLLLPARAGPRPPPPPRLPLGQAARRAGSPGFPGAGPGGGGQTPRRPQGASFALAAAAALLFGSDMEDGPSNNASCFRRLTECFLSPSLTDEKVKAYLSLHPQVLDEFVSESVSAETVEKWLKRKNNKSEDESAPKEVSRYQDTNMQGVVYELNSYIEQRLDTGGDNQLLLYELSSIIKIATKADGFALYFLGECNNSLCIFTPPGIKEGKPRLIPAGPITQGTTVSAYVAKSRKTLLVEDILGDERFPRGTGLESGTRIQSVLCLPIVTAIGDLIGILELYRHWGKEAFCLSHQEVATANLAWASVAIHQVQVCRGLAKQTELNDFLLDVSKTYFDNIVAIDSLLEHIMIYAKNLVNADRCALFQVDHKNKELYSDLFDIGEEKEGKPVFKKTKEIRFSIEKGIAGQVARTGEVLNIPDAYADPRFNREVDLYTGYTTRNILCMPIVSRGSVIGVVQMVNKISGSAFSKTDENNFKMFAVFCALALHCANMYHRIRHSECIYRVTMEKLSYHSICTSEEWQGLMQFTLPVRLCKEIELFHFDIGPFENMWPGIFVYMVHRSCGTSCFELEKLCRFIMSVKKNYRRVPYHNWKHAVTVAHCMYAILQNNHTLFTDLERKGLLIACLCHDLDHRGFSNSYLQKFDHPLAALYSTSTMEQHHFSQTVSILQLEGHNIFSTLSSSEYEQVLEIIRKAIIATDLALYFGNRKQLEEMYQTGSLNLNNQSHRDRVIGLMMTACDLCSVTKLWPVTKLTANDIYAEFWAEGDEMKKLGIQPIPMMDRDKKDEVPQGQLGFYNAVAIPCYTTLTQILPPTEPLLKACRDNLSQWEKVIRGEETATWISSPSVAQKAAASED

SMILES	outcome
N#CCCCCC#N	inactive
COCC(=O)N(c1c(C)cccc1C)N1CCOC1=O	inactive
S=c1[nH]c2ccccc2[nH]1	inactive

Target: sheep Cyclooxygenase-1 (Cox1), PTGS1 (gene 443551) (UniProt P05979)
Experiment: NVS_ENZ_oCOX1: NovaScreen (NVS) Enzymatic Assay for sheep Cyclooxygenase-1 (Cox1) (AID 2283239);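 also: actives reduce cyclooxygenase activity so potencies are for inhibitors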
Conditions: not given
Method in brief: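 Cell-free colorimetric assay of enzyme activity in a native extract of ovine seminal vesicles. Absorbance was read 0.66 hour after compound addition. Loss of signal relative to the DMSO negative control was scored, with actives from the 25 uM duplicate primary screen retested in concentration series.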

sheep Cyclooxygenase-1 (Cox1), PTGS1 (gene 443551), sequence (P05979 whole entry, looked up): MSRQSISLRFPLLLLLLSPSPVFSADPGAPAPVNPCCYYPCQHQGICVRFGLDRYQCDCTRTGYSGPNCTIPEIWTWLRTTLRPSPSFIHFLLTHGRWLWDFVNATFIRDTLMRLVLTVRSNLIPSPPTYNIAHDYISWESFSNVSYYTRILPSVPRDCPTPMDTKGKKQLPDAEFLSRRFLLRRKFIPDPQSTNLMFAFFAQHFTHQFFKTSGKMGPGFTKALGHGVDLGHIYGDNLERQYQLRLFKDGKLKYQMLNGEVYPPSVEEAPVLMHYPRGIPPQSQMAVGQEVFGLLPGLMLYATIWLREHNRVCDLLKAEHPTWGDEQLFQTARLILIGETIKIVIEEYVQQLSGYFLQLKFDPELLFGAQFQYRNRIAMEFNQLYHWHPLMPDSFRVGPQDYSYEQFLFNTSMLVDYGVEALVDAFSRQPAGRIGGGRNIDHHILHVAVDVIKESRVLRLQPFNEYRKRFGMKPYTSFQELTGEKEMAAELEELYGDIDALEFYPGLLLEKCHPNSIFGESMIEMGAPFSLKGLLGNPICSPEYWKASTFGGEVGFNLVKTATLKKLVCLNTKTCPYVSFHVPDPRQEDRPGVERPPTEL

SMILES	AC50	outcome
S=c1[nH]c2ccccc2[nH]1	0.984 µM (active)	
c1ccc(Nc2ccc3ccccc3c2)cc1		inactive
N#Cc1cccc(C#N)c1	29.2 µM (active)	

Target: rat Thyrotropin Releasing Hormone Receptor (TRH), Trhr (gene 25570) (UniProt Q01717)
Experiment: NVS_GPCR_rTRH: NovaScreen (NVS) G Protein-Coupled Receptor Assay for rat Thyrotropin Releasing Hormone Receptor (TRH) (AID 2283329);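 also: hit means lower bound tracer signal versus DMSO baseline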
Conditions: not given
Method in brief: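 Competitive radioligand binding on rat forebrain membrane preparations, with filtration and scintillation readout after 4 h. Primary testing in duplicate at 25 uM; actives confirmed in concentration-response. DMSO defined baseline.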

rat Thyrotropin Releasing Hormone Receptor (TRH), Trhr (gene 25570), sequence (Q01717 whole entry, looked up): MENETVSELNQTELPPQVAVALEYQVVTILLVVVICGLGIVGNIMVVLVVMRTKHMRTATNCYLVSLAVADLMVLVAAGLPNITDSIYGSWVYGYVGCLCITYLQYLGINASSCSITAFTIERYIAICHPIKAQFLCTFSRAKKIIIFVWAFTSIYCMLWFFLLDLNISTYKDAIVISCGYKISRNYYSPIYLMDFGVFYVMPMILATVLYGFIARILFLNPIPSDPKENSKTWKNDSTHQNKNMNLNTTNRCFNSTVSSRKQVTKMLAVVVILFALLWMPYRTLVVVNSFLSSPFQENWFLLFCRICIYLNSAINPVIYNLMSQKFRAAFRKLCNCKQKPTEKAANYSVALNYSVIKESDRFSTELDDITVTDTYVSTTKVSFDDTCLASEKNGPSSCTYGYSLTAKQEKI

SMILES	outcome
CC(C)(c1cc(Cl)c(O)c(Cl)c1)c1cc(Cl)c(O)c(Cl)c1	inactive
C=CCN(CC=C)C(=O)C(Cl)Cl	inactive
Cc1ccc(OP(=O)(Oc2ccc(C)cc2)Oc2ccc(C)cc2)cc1 (tested in a mixture with another compound)	inactive

Target: rat Peripheral-type Benzodiazepine Receptor (PBR), Tspo (gene 24230) (UniProt P16257)
Experiment: NVS_MP_rPBR: NovaScreen (NVS) Membrane Protein Assay for rat Peripheral-type Benzodiazepine Receptor (PBR) (AID 2283335)
Conditions: not given
Method in brief: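 Single-concentration duplicate screening at 25 uM preceded concentration-series retesting of actives. Binding of a specific radioligand to rat kidney membrane PBR was read by filtration radiodetection after 1 h, with plate-wise positive and negative controls.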

rat Peripheral-type Benzodiazepine Receptor (PBR), Tspo (gene 24230), sequence (P16257 whole entry, looked up): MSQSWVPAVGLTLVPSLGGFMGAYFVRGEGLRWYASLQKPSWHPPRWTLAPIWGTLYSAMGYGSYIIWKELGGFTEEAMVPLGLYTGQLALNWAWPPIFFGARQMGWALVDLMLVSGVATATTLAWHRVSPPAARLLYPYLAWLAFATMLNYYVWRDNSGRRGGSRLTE

SMILES	AC50
CC(C)CCCCCCCOP(=O)(Oc1ccccc1)Oc1ccccc1	2.91 µM (active)
c1ccc(Nc2ccc3ccccc3c2)cc1	25 µM (active)
Cc1ccc(OP(=O)(Oc2ccc(C)cc2)Oc2ccc(C)cc2)cc1 (tested in a mixture with another compound)	150 nM (active) and 5.34 µM (active)
O=S(=O)(c1ccccc1)c1ccccc1	8.45 µM (active)
